Screens deposited in PubChem by several laboratories.
A1 inh: inhibitors of the anti-apoptotic protein A1, read as caspase activation. MEF A1-2A-BIM cells, Caspase-Glo 3/7 luminescence, 3 h; percent of clofoctol response, vehicle zero. caspase activation, % (test concentration not listed). 330,000 compounds, 0.066% hits;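 active means over half of replicate activation scores above 10%, or exactly half above 10 with the replicate mean above 10; inconclusive means replicate mean below 10 yet half the replicates above 10; inactive means over half of replicates below 10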
dFosB act-1: activators of mouse delta FosB homodimer; P13346; purified delta FosB, TAMRA-CDK5 oligo fluorescence polarization; percent of positive-control signal above neutral wells; activation, % at 25 µM; 340,000 compounds, 0.99% hits;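 active means mean activation above about 17%, with every replicate also reaching it, limit read from the data, passing the limit was not always enough; inconclusive means only one of the two conditions met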
Target sequence (P13346 whole entry, looked up): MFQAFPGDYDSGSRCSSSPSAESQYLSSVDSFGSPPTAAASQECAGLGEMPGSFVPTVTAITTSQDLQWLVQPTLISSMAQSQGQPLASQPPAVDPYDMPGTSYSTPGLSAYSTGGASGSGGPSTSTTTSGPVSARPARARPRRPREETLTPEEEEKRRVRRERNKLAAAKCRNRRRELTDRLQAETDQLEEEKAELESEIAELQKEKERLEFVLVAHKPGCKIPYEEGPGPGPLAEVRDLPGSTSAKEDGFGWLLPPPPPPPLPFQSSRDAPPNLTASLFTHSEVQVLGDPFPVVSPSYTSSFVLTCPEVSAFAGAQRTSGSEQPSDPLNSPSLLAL
Beta2AR agonist: human beta-2 adrenergic receptor agonism by FAP. 340,000 compounds, 0.43% hits. Am2.2-beta2AR cells, FAP receptor internalization, flow cytometry. response, % (no concentration beside the values). AID 504454. P07550;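 active means response above a set limit, near 3 SD of response in nonfluorescent compounds, cut at about 42% in these data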
Dyrk1A ADPGlo: inhibitors of rat Dyrk1A kinase | Q63470 | ADP-Glo luminescence, NFATc1 peptide | inhibition, % at 12.5 µM | 310,000 compounds, 0.43% hits | AID 504441; in the data active means inhibition above about 50%;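 further: plate controls were vehicle with enzyme for no effect and no enzyme for full effect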
dFosB act-2: delta FosB (mouse) homodimer activation; purified delta FosB, TAMRA-CDK5 oligo fluorescence polarization; normalised: neutral wells 0, positive control 100; 2,400 tested, under 10 active; shares compounds with dFosB act-1; activation, % at 24.9 µM; AID 588690;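 active means highest replicate activation at or above 34% and every replicate reaching that threshold; inconclusive means meets only one of the two criteria; inactive means meets neither criterion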;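 further: higher polarization means more probe DNA bound by delta FosB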
Active calls of the source: *; ? = inconclusive; / = not tested or not shown. Only some compounds are listed: those with a hit (about 1.6% of all), similar ones and a draw of the others.

SMILES	A1 inh	dFosB act-1	Beta2AR agonist	Dyrk1A ADPGlo	dFosB act-2
COc1ccccc1NC(=O)CCN1C(=O)c2ccccc2C1=O	1.2	0.8	-0.7	-5.0	/
COc1ccc(-c2cc3c(=O)n(CC(=O)NCc4ccc(F)cc4)ncn3n2)cc1	-0.8	100.5*	7.9	-0.4	?
O=C(Cn1nc(C(=O)O)c2ccccc2c1=O)Nc1nc(-c2ccccc2)cs1	-3.9	69.1*	-4.1	10.9	-1.5
Cc1cccc(-c2cc3nc(C)cc(NCCCN(C)C)n3n2)c1	0.0	2.1	4.4	0.9	/
CCOC(=O)c1oc2ccccc2c1NC(=O)CN1CCOCC1	0.1	-12.6	5.5	4.2	/
CCOC(=O)c1c(C)oc2c1c(CN1CCN(CCO)CC1)c(O)c1ccccc12	/	-4.2	22.3	/	/
CC(C)C(=O)Nc1cccc(NC(=S)NC(=O)c2ccc3c(c2)OCO3)c1	0.3	1.6	-1.0	-6.5	/
COc1ccccc1N(C(=O)CCl)c1cn(C(C)=O)c2ccccc12	0.4	-4.0	29.1	-13.7	/
O=C(C[C@H]1C/C=C\C[C@H](Cc2ccc(F)cc2)C(=O)O[C@@H](c2ccccc2)CNC1=O)NCCO	0.1	-3.7	-5.3	-2.1	/
COc1cccc(-c2nnc(NC(=O)c3cccs3)s2)c1	-0.3	34.5*	-5.5	0.1	0.9
CCOc1cc(C(=O)Nc2cc(C(=O)OC)ccc2C)ccc1OCC(=O)N1CCOCC1	0.0	-12.7	7.2	/	/
COc1ccc(OC)c(NC(=O)Cn2cc(C#N)c3cc(Br)ccc32)c1	-0.3	25.6*	6.5	-0.4	3.4
CN(Cc1ccco1)C(=O)c1cc2c(s1)-c1ccc(Cl)cc1S(=O)(=O)C2	-0.2	-4.8	-4.9	-0.2	/
O=C(CSc1nc2ccc(Cl)cc2[nH]1)c1ccc2c(c1)OCO2	0.8	-3.0	-7.2	7.2	/
CCOC(=O)Oc1ccc2oc(=O)cc(C)c2c1	-1.0	-0.3	-2.8	15.2	/
CN(C)CC(C)(C)CNC(C(=O)Nc1ccc(Cl)cc1C(F)(F)F)c1ccccc1 (stereo not drawn)	0.6	-1.1	4.6	6.5	/
COc1cccc(NC(=O)COC(=O)c2c(C)nn(-c3ccccc3)c2C)c1	-8.2	-12.1	12.0	/	/
COc1cc(/C=C/C(=O)OCC(=O)NCC(=O)Nc2cccc(C)c2C)ccc1OC(F)F	-0.3	20.4*	-2.2	/	3.1
O=C(CNC(=S)N(Cc1ccccc1)Cc1cccnc1)NCCc1ccccc1	-0.2	-1.4	-4.9	-5.2	/
CCN(CC(=O)NCc1cccs1)C(=O)c1cccc(S(=O)(=O)Nc2ccc(C)cc2)c1	-0.2	-8.2	-2.6	-3.5	/
C/C(N)=C(/C#N)C(=O)CSc1nc2ccccc2c(=O)n1Cc1ccc(C)cc1	0.2	21.1*	5.2	3.0	4.9
CCOc1ccc2nc(N(CCN(C)C)C(=O)c3cc4ccccc4cc3OC)sc2c1	0.1	48.3*	1.8	/	8.2
CCCc1cc(=O)[nH]c(SCC(=O)Nc2cccc(S(=O)(=O)N3CCOCC3)c2)n1	0.2	-8.9	2.0	3.3	/
COc1ccc(Cc2c(N)nc(N)nc2N)cc1	0.1	-6.7	-2.2	2.1	/
O=C(NCc1ccc2c(c1)OCO2)c1ccc2c(=O)n(C3CCCC3)c(=O)[nH]c2c1	0.4	39.9*	14.5	2.0	-4.2
SMILES	A1 inh	dFosB act-1	Beta2AR agonist	Dyrk1A ADPGlo	dFosB act-2
CC(=O)c1cn(-c2ccc(Cl)cc2)c(=O)n(Cc2ccc(Br)cc2)c1=O	0.4	27.2*	-10.5	-1.5	0.9
COC(=O)c1sccc1NC(=O)COc1cccc(C)c1	-2.4	-18.4	-3.5	3.3	/
Cc1cccc(NS(=O)(=O)c2ccc3[nH]c(=O)[nH]c3c2)c1C	-0.6	-5.9	-6.0	5.6	/
O=C(CN1CCN(CCN2C(=O)c3cccc4cccc(c34)C2=O)CC1)c1ccc(F)cc1	0.2	33.2*	-3.3	6.4	2.2
O=C(COC(=O)c1cccnc1Cl)NCc1ccc2c(c1)OCO2	1.6	7.8	-7.8	0.1	/
N#C/C(=C/c1cn(-c2ccccc2)nc1-c1cccc(OCc2ccc(F)cc2)c1)C(=O)NCCCn1ccnc1	0.0	35.4*	18.2	-1.3	-1.7
COCc1nc2oc3ccc(F)cc3c(=O)c2cc1C(=O)OC	-3.8	-3.1	-10.5	3.4	/
Cc1ccc2nc(CCl)[n+]([O-])c(-c3ccccc3)c2c1	0.0	6.9	-1.5	2.3	/
CCCc1cc(=O)oc2cc(OCC(=O)NCCc3c[nH]c4ccc(OC)cc34)ccc12	-0.6	18.5*	-14.5	2.6	1.6
CC(C)C[C@@H](CN1CCCC1CN1C(=S)NC[C@@H]1Cc1ccc(O)cc1)N1C[C@H](Cc2ccccc2)N(CC2CCCCC2)C1=S (stereo partly drawn)	/	52.0*	9.6	/	1.5
O=C(NC1=NCCS1)c1cccs1	0.3	26.8*	-2.9	4.0	2.2
S=C(Nc1ccc(Cl)cc1)Nc1cccc2cnccc12	-0.1	2.0	-0.6	25.9	/
COc1ccc(-n2nc(C(=O)NCC(=O)Nc3cccc(Cl)c3)c3ccccc3c2=O)cc1OC	-0.9	99.7*	16.9	-5.8	7.4
CC(C)[C@@H]1CN=C(N)N1C[C@@H]1CCCN1C[C@H](C)N1C[C@@H](Cc2ccccc2)N(CCc2ccc(Cl)c(Cl)c2)C1=N	/	20.0*	7.8	/	-1.4
COc1ccc(NC(=O)CNC(=O)Cn2cnc3sc4c(c3c2=O)CCCC4)cc1OC	0.5	-3.4	-8.2	/	/
O=C(Nc1ccc(Cl)cc1)c1cnc(-c2ccccc2)nc1-c1ccccc1	0.7	21.5*	10.0	-7.6	1.3
O=C(N/N=C/c1cc([N+](=O)[O-])ccc1Cl)c1ccc2nc[nH]c2c1	0.7	35.0*	-5.9	-11.5	1.9
COCCN(C(=O)COc1ccc(Cl)cc1)c1nnc(-c2cccnc2)s1	0.1	-7.0	-1.3	9.0	/
COC(=O)c1nn(-c2ccccc2)nc1-c1nn(-c2ccccc2)nc1C(=O)OC	0.1	22.7*	-9.9	-0.4	2.8
O=C(COC(=O)c1ccc2ncsc2c1)NCc1ccccc1Cl	-0.6	23.5*	4.1	/	-5.7
Cc1cc(=O)c2c(o1)C(=O)c1occc1C2=O	/	-15.1	-7.0	/	/
CCCN1CCN(CCCNC(=S)Nc2ccc3nc(N4CCN(CC)CC4)cc(C)c3c2)CC1	0.3	8.1	18.3	-8.9	/
CC(C)c1ccc(N(C(=O)c2snc(C(N)=O)c2N)C(C(=O)NC2CCCC2)c2ccncc2)cc1 (stereo not drawn)	-0.1	40.2*	-2.9	2.7	-1.3
Cc1cc(C(F)(F)F)c(C#N)c(SCC(=O)Nc2nc3cc(Br)ccc3s2)n1	0.3	37.5*	0.0	3.5	6.6
Cc1cccn2c(=O)c3cc(C(=O)NCc4ccco4)c(=N)n(CCc4ccccc4)c3nc12	/	20.1*	17.2	-4.6	-2.3
O=C(Nc1nc2c(F)c(F)c(F)cc2s1)c1ccco1	-5.7	29.9*	-7.2	-4.4	1.8
Cc1ccc(C(=O)Nc2cccc(C(F)(F)F)c2)cc1NC(=O)c1nccn1C	-0.7	26.6*	9.4	5.0	-0.7
